Measured values from the supplement of paper PMC6555819.

Columns and labels:
Assay in all cases: PBM binding z-score (relative to random genomic background probes); higher = stronger binding; sequences stand for … in GC…GCGATTGACAGCGTAGAATGAAGG
[1] = tested on: FXR:RXRa (NR concentration 270 nM, RXRa partner concentration 90 nM)
How it was run: (§1)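 Binding z-scores take random background probes as their reference. They come from custom Agilent 4×180K protein-binding microarrays incubated 1 h with ligand-free nuclear receptor dimers, with antibodies against each partner (one per run) detecting binding. Scanned fluorescence was regression-normalized.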

[2] = tested on: LXRa:RXRa (NR concentration 270 nM, RXRa partner concentration 90 nM)
How it was run: as §1

[3] = tested on: LXRa homodimer (NR concentration 270 nM)
How it was run: as §1

[4] = tested on: LXRb:RXRa (NR concentration 270 nM, RXRa partner concentration 90 nM)
How it was run: as §1

[5] = tested on: LXRb homodimer (NR concentration 270 nM)
How it was run: as §1

[6] = tested on: PPARa:RXRa (NR concentration 270 nM, RXRa partner concentration 90 nM)
How it was run: as §1

[7] = tested on: PPARg:RXRa (NR concentration 180 nM, RXRa partner concentration 90 nM)
How it was run: as §1

[8] = tested on: PPARg:RXRa 270nM:90nM, anti-RXR (NR concentration 270 nM, RXRa partner concentration 90 nM)
How it was run: as §1

[9] = tested on: PPARg:RXRa 30nM:10nM, anti-RXR (NR concentration 30 nM, RXRa partner concentration 10 nM)
How it was run: as §1

[10] = tested on: PPARg:RXRa 90nM:30nM, anti-RXR (NR concentration 90 nM, RXRa partner concentration 30 nM)
How it was run: as §1

[11] = tested on: PPARg:RXRa DBDmut IVT, anti-RXR (DBD mutation: RXRa K156A/R161A, NR concentration 270 nM, RXRa partner concentration 90 nM)
How it was run: as §1

[12] = tested on: PPARg:RXRa IVT, anti-PPARg (NR concentration 270 nM, RXRa partner concentration 90 nM)
How it was run: as §1

[13] = tested on: PPARg DBDmut:RXRa IVT, anti-PPARg (DBD mutation: PPARg1 K132A/R137A, NR concentration 270 nM, RXRa partner concentration 90 nM)
How it was run: as §1

[14] = tested on: PPARg DBDmut IVT, anti-PPARg (DBD mutation: PPARg1 K132A/R137A, NR concentration 270 nM)
How it was run: as §1

[15] = tested on: PPARg homodimer (NR concentration 180 nM)
How it was run: as §1

[16] = tested on: PXR:RXRa (NR concentration 270 nM, RXRa partner concentration 90 nM)
How it was run: as §1

[17] = tested on: PXR homodimer (NR concentration 270 nM)
How it was run: as §1

[18] = tested on: RARa:RXR (NR concentration 270 nM, RXRa partner concentration 90 nM)
How it was run: as §1

[19] = tested on: RARa homodimer (NR concentration 270 nM)
How it was run: as §1

[20] = tested on: RARb:RXRa (NR concentration 270 nM, RXRa partner concentration 90 nM)
How it was run: as §1

Sequence	PBM binding z-score [1]	PBM binding z-score [2]	PBM binding z-score [3]	PBM binding z-score [4]	PBM binding z-score [5]	PBM binding z-score [6]	PBM binding z-score [7]	PBM binding z-score [8]	PBM binding z-score [9]	PBM binding z-score [10]	PBM binding z-score [11]	PBM binding z-score [12]	PBM binding z-score [13]	PBM binding z-score [14]	PBM binding z-score [15]	PBM binding z-score [16]	PBM binding z-score [17]	PBM binding z-score [18]	PBM binding z-score [19]	PBM binding z-score [20]
ACTCGGAGGACAAAGGTCAGAGGTACGCCAGTGA	4.04	4.06	1.7	3.26	-0.137	5.14	7.26	6.74	4.88	7.16	0.77	3.42	0.61	0.441	3.17	3.86	0.587	4.61	0.603	4.43
AGAACGCGGGCAATGAGTTGATAGCACGGGTGGC	-0.43	-0.534	-0.756	-1.26	-1.21	-0.548	0.71	-0.504	-0.182	-0.404	0.179	-0.0527	0.2	-0.67	-0.548	-0.0595	0.229	-0.166	-0.629	0.349
AGTCAAAGTTCCTCTAGGTAACGTAAGATATGCT	-0.245	-0.144	-0.104	-0.00782	-0.432	0.0097	0.612	0.996	0.256	0.424	-0.227	1.14	-0.00849	0.378	-0.0696	0.0815	-0.225	0.241	0.00507	0.881
ACTATTAGTTGCGACGAGGGCAACCGATAGGTTG	0.025	-0.176	-0.51	-0.131	-0.0376	0.201	0.576	0.00262	-0.168	0.0381	-0.375	0.286	0.385	0.517	0.166	0.401	-0.0266	0.277	0.0553	0.852
CCAGGCAGGTGAAAGGTAACTCAGTCTGGTACGC	0.326	0.496	-0.353	0.47	-0.921	3.13	5.95	6.52	4.44	7.19	2.16	3.13	-1.38	-0.814	1.59	0.457	-0.265	1.53	-0.973	1.02
CCTCGGAGGACAGAAGGTCAGAGCGGTCCGCTTT	1.42	1.8	0.0694	0.843	-0.863	1.78	-0.185	0.642	-0.618	0.0661	0.0292	-0.0958	-1.49	-1.9	1.2	1.91	-0.289	1.91	0.122	3.18
GGAACGAAGGCAAGTTGATAGCAGAGTTTGATGG	-0.951	-0.918	-0.858	-1.13	-1.2	-0.649	0.469	-0.479	-0.377	-0.674	-0.11	-0.659	0.0164	-0.632	-0.995	-0.665	-0.247	-0.931	-0.746	-0.503
AGAATGAGGTTATACGTAGATCAAGGAAGAAAGT	2.5	2.22	0.0848	1.72	0.172	3.25	2.25	2.12	0.826	1.62	4.05	2.17	1.37	0.946	1.39	1.25	0.179	1.97	0.408	1.58
CGTCAAAATTCAAGGTAACGTAACAGAAAGCAGC	0.068	-0.273	0.242	0.13	0.187	0.331	0.678	0.108	0.0221	0.028	0.000306	0.704	0.815	0.761	0.474	-0.0296	0.268	0.363	0.932	0.208
CGTCAAAGTTCAACTAAGGTATCGTAAAGCACGC	7.21	6.22	4.37	4.24	2.23	5.15	4.83	5.57	2.02	4.5	0.0447	1.92	1.2	0.78	3.06	5.09	3.7	4.2	2.1	5.24
TCATATAGGTAAATGCTAGGTGAAAGACCGATCT	1.17	1.12	0.232	0.72	-0.0647	1.48	1.22	2.38	3.79	2.96	3.73	2.45	1.16	1.31	1.02	0.594	0.174	0.931	0.867	0.44
CATACTGGGCCATTCAGAGGTCATTGATCATATG	3.03	4.44	6.31	3.86	0.861	3.77	2.37	3.13	1.18	2.26	3.86	3.89	1.19	0.509	2.57	4.82	2.58	4.36	0.758	3.14
CTCGAAAGGTCGGTTGAGCTGAGTATACGGATAA	1.24	0.827	-0.605	0.855	-0.258	2	0.00937	0.523	-0.12	0.207	0.0426	0.318	-0.21	-0.532	0.0115	0.392	-0.439	0.834	0.167	2.58
TAGACTAGGTCATTCAGGGGCCAGTATAGAAAGC	4.16	3.02	0.5	2.45	1.5	3.77	5.02	4.54	2.12	3.67	6.24	6.36	3.24	2	2.65	2.21	0.176	3.32	0.508	3.64
GCAACTGGGGCATCAGCAGGTTACCATAACTTAA	-0.117	-0.265	-0.205	1.08	-0.444	1.83	2.26	1.76	0.0895	1.1	5.86	5.15	-0.129	0.0733	0.577	0.0192	-0.0956	0.138	-0.393	0.963
